Measured values from PubChem BioAssay AID504840 (Johns Hopkins Ion Channel Center, 2011).
Out of some 1,500 compounds screened, about 890 (59%) were called active.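 Rule for the calls: active = inhibition of the choline-evoked signal at any tested dose together with a fitted dose-response curve; inactive = no inhibition at any dose or no curve.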 So high a share suggests a set chosen from earlier hits. A selection follows. Potency and affinity values are given separately.

Biological target: High affinity choline transporter 1 (Homo sapiens) (UniProt Q9GZV3)
Assay: CHT inhibitors, dose response, cell-based, 5-point CRC, membrane potential dye (AID 504840);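 note: 0% = buffer-only response and 100% = EC90 choline response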
Conditions: HEK293-CHT, choline-induced depolarization, CHT with LV-to-AA double alanine mutation; series mostly up to 37 µM; inhibition: at the top concentration

Sequence of High affinity choline transporter 1 (Homo sapiens) (Q9GZV3 whole entry, looked up): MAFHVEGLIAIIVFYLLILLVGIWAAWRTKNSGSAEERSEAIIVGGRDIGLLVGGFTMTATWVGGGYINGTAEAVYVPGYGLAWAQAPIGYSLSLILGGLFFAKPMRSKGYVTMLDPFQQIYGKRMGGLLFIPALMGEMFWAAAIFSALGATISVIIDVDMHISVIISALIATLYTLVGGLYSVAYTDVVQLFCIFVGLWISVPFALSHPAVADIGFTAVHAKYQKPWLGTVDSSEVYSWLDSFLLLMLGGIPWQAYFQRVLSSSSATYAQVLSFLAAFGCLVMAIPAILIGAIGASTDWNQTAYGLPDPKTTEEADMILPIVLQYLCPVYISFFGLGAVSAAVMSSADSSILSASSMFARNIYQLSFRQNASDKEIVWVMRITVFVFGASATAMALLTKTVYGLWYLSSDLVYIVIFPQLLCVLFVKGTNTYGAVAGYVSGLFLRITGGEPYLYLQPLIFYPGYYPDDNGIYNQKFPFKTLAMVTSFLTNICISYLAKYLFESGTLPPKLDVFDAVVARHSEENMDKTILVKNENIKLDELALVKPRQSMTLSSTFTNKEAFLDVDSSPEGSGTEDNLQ

inhibition, inactive:
COc1ccc2c(c1)-c1c(ssc1=S)C(C)(C)N2 39.6%, CC(C)OC(=O)CN1CCN(S(=O)(=O)c2cc(Cl)ccc2Cl)CC1 39%, CC(=O)c1ccc(S(=O)(=O)N(C)C(C)CCc2ccco2)cc1 (stereo not given) 28.6%, Cc1ccc(C(C)NC(=S)NCc2ccc(F)cc2)cc1C (stereo not given) 40.9%, COc1cccc(NC(=S)N(Cc2ccc(C(=O)O)cc2)Cc2ccc(OC)c(OC)c2)c1 48.2%, CCN(CC)CCCN(C(=O)c1ccco1)c1nc(-c2ccc(Cl)cc2)cs1 42.7%, CCCCNC(=O)c1onc(CSc2ccc(C(C)C)cc2)c1C(=O)O 17.3%, O=C1c2ccccc2-c2cccnc21 60.6%, O=[N+]([O-])c1ccc(Nc2ccccc2O)c2nonc12 42.7%, CCc1ccc(N/C(=N/c2nc(C)cc(C)n2)NC(C)=O)cc1 16.7%, Cc1ccc2nc(Nc3ccccc3)cc(C)c2c1 64.7%, CCSc1nnc2n1C(C)(C)Cc1ccccc1-2 23%, CCOc1ccc(OCc2ccc(C(=O)N3CCCC3)o2)cc1 50.7%, COc1ccc(C2CC(c3ccc(Br)cc3)=NN2C(=O)CN2CCCC2)cc1 (stereo not given) 51%, COc1ccc(C2SCC(=O)N2CCc2ccc(OC)c(OC)c2)cc1 (stereo not given) 24%, CC(=O)N1c2ccc(S(=O)(=O)NCc3ccccc3Cl)cc2CC1C (stereo not given) 33%, CCOC(=O)N1CCN(C(=O)c2ccc3nc(N4CCC(C)CC4)sc3c2)CC1 40.3%, CCOC(=O)c1oc2nc(C(C)C)c3c(c2c1N)CCC3 56.5%, CCCc1nc2oc(C(=O)OCC)c(N)c2c2c1COC(C)(C)C2 54.8%, Cc1ccc(CNc2ncc(-c3ccccc3)n2C)o1 75.2%, OCCn1nc(-c2ccccc2)cc1-c1ccccc1 17.9%, Cn1c(SCC(=O)N2CCN(c3ccccc3)CC2)nnc1-c1ccccc1 27.7%, CS(=O)(=O)Nc1ccccc1C(=O)NCCSc1ccccc1 18.1%, COc1ccc(NC(=O)N2CCC(n3cnc4ccccc43)CC2)cc1 50.6%, COc1ccc(C(=O)C2CCCN(C(=O)C3=CCCC3)C2)c(C)c1 (stereo not given) 23.5%, COc1ccc(C(=O)C2CCCN(C(=O)c3noc4c3CCCC4)C2)cc1F (stereo not given) 63.6%, CCC1CCCCN1CCCNC(=O)c1ccc2c(c1)c(C)c(C)n2C (stereo not given) 54.9%, CCN(CC)C(=O)c1ccc(COc2ccccc2Br)o1 65.5%, O=C(Nc1cccnc1)c1ccc(COc2ccccc2Cl)o1 33.4%, Cc1ccc(S(=O)(=O)CC(O)COc2ccc(F)cc2Cl)cc1 (stereo not given) 22.4%, Cc1ccc(S(=O)(=O)NC(=O)COc2cc(C)ccc2C(C)C)cc1 52.6%, CCN(CC)S(=O)(=O)c1ccc(OC)c(NC(=S)Nc2ccc(C)c(C)c2)c1 55.9%, Cc1ccc(S(=O)(=O)N2CCC(=O)N(CCOCc3ccc(F)cc3)CC2)cc1 43.1%, Cc1ccc(C)c(S(=O)(=O)C(C#N)c2nc3ccccc3nc2N2CC(C)OC(C)C2)c1 (stereo not given) 27.3%, Cc1ccc(-c2nnc(N3CCCCC3)c3ccccc23)cc1S(=O)(=O)N1CCN(C)CC1 63.7%, COc1cc(OC)cc(C(=O)NC(=S)NNC(=O)[C@H]2C[C@@H]2c2ccccc2)c1 40.3%, CS(=O)(=O)c1ncc(Cl)c(C(=O)Nc2ccc(N3CCOCC3)cc2)n1 47.9%, CS(=O)(=O)c1ncc(Cl)c(C(=O)Nc2ccc(OC(F)F)cc2)n1 58.6%, Cc1nn(CC2CC2)c(=O)n1-c1ccc(Oc2ccccc2)cc1 38.3%, N#Cc1c(Cl)cccc1N1CCCC1 31.6%, C[C@@H](NCCc1ccc(O)cc1)[C@@H](O)c1ccc(O)cc1 45.4%, CC(C)NCC(O)c1ccc(O)c(O)c1 (stereo not given) 69.8%, CCc1ccccc1NC(=O)C1CC(c2ccc(OC)cc2)=NO1 (stereo not given) 74.4%, N#CCCn1cc(/C=C2\NC(=S)N(c3ccccc3)C2=O)c(-c2ccc(F)cc2)n1 57.6%, Cc1ccc(C(=O)N/C(=C\c2cccs2)c2nc3ccccc3[nH]2)cc1 11.9%, COc1ccc(C(=O)N2CCCC(O)C2)cc1OC1CCN(C(C)C)CC1 (stereo not given) 62.6%, CSc1ccc(C(=O)C2CCCN(C(=O)c3ccsc3)C2)cc1 (stereo not given) 56.5%, CC(C)(C)CC(=O)NCCc1csc(-c2ccccc2)n1 41.1%, N#C/C(=N\Nc1cccc(C(F)(F)F)c1)C(=O)c1ccsc1 41.5%, CC[N+]1(CC)CC2=Cc3c(ccc4ccccc34)C(C)C2C1 (stereo not given) 52.3%, CC(=O)N(C)c1ccc(NC(=O)C(Sc2ccccc2)c2ccccc2)cc1 (stereo not given) 37%, CC(C)(C)C(=O)/C(C#N)=C/c1ccc(O)cc1 26.3%, CCCC1=NN2C(=N)/C(=C\c3ccc(SCc4ccco4)o3)C(=O)N=C2S1 51%, Cc1ccc(S(=O)(=O)Oc2cccc(/C=N/n3cnnc3)c2)cc1 25.6%, Cc1ccc(S(=O)(=O)Oc2ccccc2/C=C2/SC(=O)NC2=O)cc1 45%, CS(=O)(=O)C1=NN2C(=N)/C(=C\c3ccc(OC(=O)c4ccco4)cc3)C(=O)N=C2S1 59.2%, Cc1ccc(S(=O)(=O)Oc2ccccc2/C=C2\SC(=O)NC2=O)cc1 32.3%, CC(C)CS(=O)(=O)C1=NSC2=NC(=O)/C(=C\c3ccc(OC(=O)c4ccco4)cc3)C(=N)N21 46%, Cc1ccccc1NC(=O)c1ccc(C)c(S(=O)(=O)N2CCN(C)CC2)c1 60.5%, CCOc1ccc(Br)cc1S(=O)(=O)N1CCCC1 36.7%, COc1ccc(/C=C/C(=O)NC2CCCCCCC2)cc1S(=O)(=O)N1CCOCC1 59%, Oc1ccc(/C=N/n2c(-c3ccccc3)n[nH]c2=S)cc1Br 8.27%, CN(c1ccc(O)cc1)c1nc(-c2cccs2)cs1 23.4%, COc1ccc(C(=O)NCc2ccon2)cc1OC1CCN(C(C)C)CC1 57.9%, COc1cc(CNCCc2ccccc2)cc(Br)c1OCC(=O)Nc1ccccc1C 37.7%, Cn1c(SCc2nc3ccccc3s2)nnc1-c1cccs1 18.9%, CC(=O)Nc1ccc(S(=O)(=O)Nc2nc3ccccc3nc2Nc2ccc(N)cc2)cc1 27.9%, COc1ccc(-c2nnc(CSc3nc4ccccc4c(=O)n3CC3CCCO3)o2)cc1OC (stereo not given) 57.4%, CC(C)(C)NS(=O)(=O)c1ccc(N2C(=O)c3ccccc3C2=O)cc1 29.7%, Cc1noc(C)c1C(=O)Nc1sc(C)c(-c2ccccc2)c1C#N 36.6%, O=C(OCc1nc2ccsc2c(=O)[nH]1)c1cc(Br)c(Br)s1 33.4%, O=c1c(-c2ccccc2)c[nH]n1-c1cccc([N+](=O)[O-])c1 51.3%, Cc1[nH]n(-c2ccccc2)c(=O)c1C(c1cccc([N+](=O)[O-])c1O)c1c(C)[nH]n(-c2ccccc2)c1=O 62.9%, Cc1cccnc1NC(=O)c1cccc(S(=O)(=O)N2CCN(c3ccc(F)cc3)CC2)c1 28.9%, O=C(C1CCN(S(=O)(=O)c2ccc(Br)s2)CC1)N1CCN(c2ccccc2)CC1 7.31%, COc1cc(-c2nnc(SC/C=C/c3ccccc3)n2N)cc(OC)c1OC 32.7%, CCOC(=O)c1sc(=S)n(CC)c1NC(=O)C1CC1 23.2%, O=c1cc(CNc2ccc(Br)cc2)nc2sccn12 33.4%, CCCN1Cc2cccc(C(=O)NCc3ccccc3OC)c2C1=O 30.2%, Cc1cc(O)ccc1C1(c2ccc(O)cc2C)OC(=O)c2ccccc21 28.5%, CCCCCCCCC[n+]1cccc2c3ccccc3ccc21 42.3%, Cc1c(C)n(CCc2ccccc2)c2ncnc(NN)c12 28.7%, Cn1ncc2c(N3CCC(Cc4ccccc4)CC3)ncnc21 33.5%, O=C(NC1CC1)C1=C[C@H](c2ccc(Br)cc2)C[C@H](OCc2ccc(CO)cc2)O1 52.6%, Cn1nc(C(F)(F)F)c(-c2ccccc2)c1NC(=O)c1ccco1 58.8%, O=C(Nc1ccc(Cl)cn1)C1CCCN(c2ncnc3c2nc2n3CCCCC2)C1 (stereo not given) 53.9%, O=C(Nc1ccccc1Cl)C1CCCN(c2ncnc3c2nc2n3CCCCC2)C1 (stereo not given) 79.8%, O=C(N/N=C/c1cccc(Oc2ccccc2)c1)c1cccc(O)c1 25.8%, O=c1cc(CN2CCN(c3ccccc3O)CC2)nc2sccn12 51.6%, O=c1cc(CSc2nc3cc(Cl)ccc3o2)nc2sccn12 48.6%, O=C(Cn1nc(C(F)(F)F)c2c1CCCC2)NC1CCCC1 15.2%, O=C(Cn1nc(C(F)(F)F)cc1C1CC1)NCc1ccccc1F 3.99%, Clc1cccc(CNCCNCc2cccc(Cl)c2)c1 27.9%, O=C(CSc1nnc(Cc2ccsc2)o1)c1ccccc1 45.5%, CC(C)(C)OC(=O)NCCc1nnc(SCc2ccc(Cl)cc2)o1 24.7%, CCOC(=O)c1[nH]c(C=O)c(C(=O)OCC)c1C 38%, O=C(CSc1nccn1-c1ccc(F)cc1)NCc1ccc(F)cc1 30.9%, C=CCn1c(CSc2nc3ccccc3s2)nnc1SCC(=O)NCc1ccccc1 42.6%, COc1ccc(-c2cc(C(=O)NCCCN3CCOCC3)c3cc(C(C)C)ccc3n2)cc1 29.7%, Cc1nc2cc(C(=O)N3c4ccccc4CC3C)ccc2s1 (stereo not given) 45.4%, CCN1CCN(C(=O)CCc2nc3ccccc3n2-c2ccccc2)CC1 64%, CC(=O)c1cccc(OCC(=O)c2cc(C)n(-c3cc(C)on3)c2C)c1 24%, N#C/C(=C\c1ccc(O)c(Br)c1)C(=O)NCc1ccccc1 24.4%, COc1ccccc1NS(=O)(=O)c1ccc(O)c(C(=O)OCC(=O)c2ccc(Cl)cc2Cl)c1 5.73%, Cc1c(Cl)cccc1NCC(=O)NN=C1CCCC1 48.2%, Cc1nc(SC2CC(=O)N(c3cc(Cl)cc(Cl)c3)C2=O)nc2c1CCCC2 (stereo not given) 18.9%, COc1ccc(OC)c(Cc2nnc(CCC(=O)N3CCN(C4CCCC4)CC3)o2)c1 50.6%, Cc1ccc(S(=O)(=O)N/N=C/c2cc(Br)ccc2O)cc1 53.1%, Cc1cc(/C=N/NC(=O)C(=O)NCc2ccccn2)c(C)n1-c1ccccc1 59.3%, CC(C)(C)c1cc(C(=O)N/N=C/c2ccc(F)cc2)n(-c2ccccc2)n1 37.8%
